According to PubChem BioAssay:
A number with no mark means an inactive call. For some assays here: Measured potencies and affinities stand elsewhere. The source made the active and inactive calls. Unless noted, how the calls were made is not given here.

Experiments:
[1] = antimalarial activity against Dd2 strain (AID 2302;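 active means growth inhibition above 50% at the single 2 µM test dose, taken to imply half-maximal potency below 2 µM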;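 further: 0% = DMSO untreated growth and 100% = chloroquine plus artemisinin killed control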); details: P. falciparum Dd2 in RBCs, LDH growth readout, 72 h; at 2 µM; active compounds read high
[2] = human hepatoma cell viability loss – ATP luminescence, cytotoxicity control for P. falciparum antimalarial project, primary screen (AID 2303;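 active means inhibition above 50%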;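 further: 0% = DMSO wells and 100% = digitonin-killed cells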); details: HepG2 viability, 24-48 h, at 10 µM, active compounds read high
[3] = target: L-lactate dehydrogenase (Plasmodium falciparum (isolate CDC / Honduras)) (UniProt Q27743); assay: PfLDH activity inhibition – cell lysate, 3D7 strain, counter-screen for P. falciparum growth inhibition project (AID 2304);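 further: 0% = vehicle and 100% = reference inhibitor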; details: P. falciparum 3D7 crude extract, LDH APAD/NBT absorbance; at 2 µM; active compounds read high
[4] = inhibition of 3D7 malaria parasite growth – strain 3D7 (AID 2306);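 further: 0% = DMSO wells and 100% = chloroquine plus artemisinin control wells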; details: P. falciparum 3D7 erythrocytic growth, LDH absorbance, 72 h; at 2 µM; active compounds read high
[5] = target: Calcium-dependent protein kinase 1 (Plasmodium falciparum (isolate 3D7)) (UniProt P62344); assay: PfCDPK1 kinase inhibitors, biochemical, TCAMS library (AID 1159585; cut-off not given, nearly all actives have IC50 up to about 0.98 µM;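 further: inhibitors leave more ATP so luminescence rises with inhibition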); details: recombinant PfCDPK1, Kinase-Glo ATP depletion luminescence
[6] = target: Plasmodium falciparum protein kinase 6 (PK6, PF3D7_1337100) (UniProt Q8IDW1); assay: PfPK6 kinase inhibitors, biochemical, TCAMS library (AID 1159586); details: recombinant PfPK6, Kinase-Glo ATP depletion luminescence
[7] = target: Protein kinase 7 (PK7), Plasmodium falciparum 3D7 (PF3D7_0213400) (UniProt Q7YTF7); assay: inhibition of Plasmodium PK7 catalytic activity – biochemical, TCAMS antimalarial set, Kinase-Glo luminescence (AID 1159587); details: recombinant PfPK7, Kinase-Glo ATP depletion luminescence
[8] = target: Calcium-dependent protein kinase 4 (Plasmodium falciparum (isolate 3D7)) (UniProt Q8IBS5); assay: PfCDPK4 kinase inhibitors, biochemical, TCAMS library (AID 1159588; cut-off not given, nearly all actives have IC50 up to about 0.91 µM); details: recombinant PfCDPK4, Kinase-Glo ATP depletion luminescence
Chain of Calcium-dependent protein kinase 4 (Plasmodium falciparum (isolate 3D7)) (Q8IBS5 whole entry, looked up): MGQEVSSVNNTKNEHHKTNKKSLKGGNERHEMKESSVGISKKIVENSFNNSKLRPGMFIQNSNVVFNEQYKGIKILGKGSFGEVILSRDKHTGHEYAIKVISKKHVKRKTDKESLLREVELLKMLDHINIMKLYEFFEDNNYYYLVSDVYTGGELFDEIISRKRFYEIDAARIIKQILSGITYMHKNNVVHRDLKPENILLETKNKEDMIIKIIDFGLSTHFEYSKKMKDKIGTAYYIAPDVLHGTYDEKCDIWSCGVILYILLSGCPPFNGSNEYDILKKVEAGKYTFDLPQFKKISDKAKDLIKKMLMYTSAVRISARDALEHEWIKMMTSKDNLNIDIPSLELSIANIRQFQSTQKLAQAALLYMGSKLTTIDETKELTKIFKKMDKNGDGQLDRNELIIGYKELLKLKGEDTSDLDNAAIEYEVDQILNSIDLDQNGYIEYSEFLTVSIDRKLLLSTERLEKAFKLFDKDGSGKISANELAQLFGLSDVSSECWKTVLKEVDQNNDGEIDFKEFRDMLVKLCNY

Chain of Calcium-dependent protein kinase 1 (Plasmodium falciparum (isolate 3D7)) (P62344 whole entry, looked up): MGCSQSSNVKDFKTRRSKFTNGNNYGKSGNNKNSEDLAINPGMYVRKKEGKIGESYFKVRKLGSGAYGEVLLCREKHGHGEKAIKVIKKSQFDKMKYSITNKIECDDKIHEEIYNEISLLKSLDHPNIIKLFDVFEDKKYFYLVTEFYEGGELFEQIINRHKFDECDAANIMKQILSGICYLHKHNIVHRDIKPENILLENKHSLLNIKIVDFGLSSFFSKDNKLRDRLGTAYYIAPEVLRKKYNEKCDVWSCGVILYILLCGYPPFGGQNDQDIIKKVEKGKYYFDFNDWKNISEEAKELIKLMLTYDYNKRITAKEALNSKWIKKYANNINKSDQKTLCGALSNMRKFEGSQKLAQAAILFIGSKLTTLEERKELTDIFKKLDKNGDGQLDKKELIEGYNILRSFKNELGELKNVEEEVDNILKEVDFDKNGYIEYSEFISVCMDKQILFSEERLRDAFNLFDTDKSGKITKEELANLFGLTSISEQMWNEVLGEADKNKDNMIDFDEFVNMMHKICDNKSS
Chain of Protein kinase 7 (PK7), Plasmodium falciparum 3D7 (PF3D7_0213400) (Q7YTF7 1-343): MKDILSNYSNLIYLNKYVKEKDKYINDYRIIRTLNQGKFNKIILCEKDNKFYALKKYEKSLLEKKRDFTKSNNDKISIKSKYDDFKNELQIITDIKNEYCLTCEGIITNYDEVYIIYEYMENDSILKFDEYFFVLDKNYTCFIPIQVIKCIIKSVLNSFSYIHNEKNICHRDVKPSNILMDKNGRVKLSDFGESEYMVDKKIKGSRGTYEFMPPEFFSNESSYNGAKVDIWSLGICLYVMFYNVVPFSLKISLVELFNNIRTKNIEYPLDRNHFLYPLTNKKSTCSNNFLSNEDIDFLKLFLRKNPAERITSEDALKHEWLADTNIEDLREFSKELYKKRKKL
Chain of L-lactate dehydrogenase (Plasmodium falciparum (isolate CDC / Honduras)) (Q27743 whole entry, looked up): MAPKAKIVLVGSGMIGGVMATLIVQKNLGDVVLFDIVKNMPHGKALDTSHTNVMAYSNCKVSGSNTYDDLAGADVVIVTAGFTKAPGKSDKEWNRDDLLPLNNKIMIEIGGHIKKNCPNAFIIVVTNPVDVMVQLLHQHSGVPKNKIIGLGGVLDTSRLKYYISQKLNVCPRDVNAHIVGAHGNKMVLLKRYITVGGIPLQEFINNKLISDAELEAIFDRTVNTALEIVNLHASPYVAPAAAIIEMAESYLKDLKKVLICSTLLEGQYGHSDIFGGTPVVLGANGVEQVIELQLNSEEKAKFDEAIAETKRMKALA
Chain of Plasmodium falciparum protein kinase 6 (PK6, PF3D7_1337100) (Q8IDW1 1-305): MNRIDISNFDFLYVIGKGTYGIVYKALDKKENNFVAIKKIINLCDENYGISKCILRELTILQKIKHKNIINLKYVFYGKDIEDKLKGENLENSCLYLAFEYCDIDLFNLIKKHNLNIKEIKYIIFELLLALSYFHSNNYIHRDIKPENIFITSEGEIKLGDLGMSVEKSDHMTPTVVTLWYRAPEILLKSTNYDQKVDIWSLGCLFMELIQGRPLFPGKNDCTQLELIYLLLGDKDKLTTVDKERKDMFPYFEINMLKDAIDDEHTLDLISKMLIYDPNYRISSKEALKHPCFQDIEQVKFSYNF

Structure (SMILES) | growth inhibition [1] | inhibition [2] | inhibition [3] [%] | growth inhibition [4] | outcome [5] | outcome [6] | outcome [7] | outcome [8]
O=C(C=Cc1ccc(F)cc1)N1CCN(S(=O)(=O)c2ccc(Cl)cc2)CC1 | 93% (active) | 10% | -2 | 91% (active) | inactive | inactive | inactive | inactive
Cc1ccc(NC(=O)Nc2ccc(Cl)c(C(F)(F)F)c2)cc1-c1ccc(C(=O)Nc2ccncc2)cc1 | 99% (active) | 77% (active) | 3 | 99% (active) | inactive | inactive | inactive | inactive
Cc1cccc2[nH]c(-c3cccc(-c4ccc(NC(=O)CN5CCN(C)CC5)cc4)c3)nc12 | 99% (active) | 45% | -8 | 101% (active) | inactive | inactive | inactive | inactive
Nc1ccnc2ccc(NC(=O)CCCCCc3ccccc3)cc12 | 30% | 47% | 3 | 96% (active) | inactive | inactive | inactive | inactive
Cc1nc(N2CCC(C)CC2)c2c3c(sc2n1)CCCC3 | 39% | 13% | 1 | 93% (active) | inactive | inactive | inactive | inactive
Cc1cc(N2CCN(C3CCCCC3)CC2)nc2cccc(O)c12 | 37% | 12% | -3 | 101% (active) | inactive | inactive | inactive | inactive
CSc1ccc2ccccc2c1CNCCCCCCNCc1c(SC)ccc2ccccc12 | 74% (active) | 83% (active) | 3 | 99% (active) | inactive | inactive | inactive | inactive
O=C(/C=C/c1ccc(Cl)c(Cl)c1)NCCCCCN1CCC(NC(=O)Nc2ccc(Cl)cc2F)CC1 | 40% | 100% (active) | -8 | 101% (active) | inactive | inactive | inactive | inactive
CCN(CC)CCN(Cc1ccc(-c2ccc(C(F)(F)F)cc2)cc1)C(=O)Cn1c(CCc2ccc(F)cc2)nc(=O)c2sccc21 | 90% (active) | 100% (active) | -3 | 99% (active) | inactive | inactive | inactive | inactive
O=c1cnc2ccc(F)cc2n1CCN1CCC(NCc2cc(-c3ccccc3)cs2)CC1 | 14% | -5% | -2 | 91% (active) | inactive | inactive | inactive | inactive
Cc1cc(N[C@@H](Cc2ccccc2)C(=O)NCc2cccs2)nc(NCCc2cccnc2)n1 | 38% | 10% | -4 | 84% (active) | inactive | inactive | inactive | inactive
COc1cc(C(=O)Nc2cccc(-c3cn4cccc(C)c4n3)c2)cc(OC)c1OC | 77% (active) | -3% | -1 | 99% (active) | inactive | inactive | inactive | inactive
CN(Cc1cccc(F)c1)C1CCN(c2cc(NC(=O)c3cccc(F)c3)ccn2)CC1 | 13% | 12% | 3 | 94% (active) | inactive | inactive | inactive | inactive
CN(C)CCN(C)Cc1ccc(-c2ccc(NS(=O)(=O)c3cccc4cccnc34)cc2)cc1 | 16% | 23% | -1 | 93% (active) | inactive | inactive | inactive | inactive
CC=CC1CCNC(C(O)c2ccnc3ccc(OC)cc23)C1 (stereo not given) | 1% | -2% | 3 | 91% (active) | inactive | inactive | inactive | inactive
CC(CON1C(N)=NC(N)=NC1(C)C)Cc1ccc(Cl)cc1Cl (stereo not given) | 97% (active) | 61% (active) | 2 | 92% (active) | inactive | inactive | inactive | inactive
CCN(CCCN1CCCCC1)c1cc(C)nc(Nc2ccc(OC)cc2)n1 | 24% | 23% | -6 | 100% (active) | inactive | inactive | inactive | inactive
O=C(/C=C/c1ccc(Cl)c(Cl)c1)N1CCC(CCN2CCC(c3c[nH]c4ccccc34)CC2)CC1 | 44% | 56% (active) | -3 | 100% (active) | inactive | inactive | inactive | inactive
COc1ccc(-c2nnc(Sc3ccc(C#N)c([N+](=O)[O-])c3)n2CCC(C)C)cc1 | 53% (active) | 15% | 5 | 89% (active) | inactive | inactive | inactive | inactive
CCOC(=O)CNC(=O)c1cc(=O)c2ccccc2o1 | -4% | 22% | -4 | 99% (active) | inactive | inactive | inactive | inactive

Structure (SMILES) | growth inhibition [1] | inhibition [2] | inhibition [3] [%] | growth inhibition [4] | outcome [5] | outcome [6] | outcome [7] | outcome [8]
Cc1nc(C(C)Nc2nncc(-c3ccc(Cl)cc3)n2)cs1 (stereo not given) | 55% (active) | -15% | -2 | 91% (active) | inactive | inactive | inactive | inactive
CCCNC(=O)c1ccnc(-c2ccc(CNC3Cc4ccccc4C3)cc2)c1 | 21% | 24% | -3 | 92% (active) | inactive | inactive | inactive | inactive
CC(CCc1ccccc1)NCC(O)c1ccc2c3c(cccc13)C(=O)N2C (stereo not given) | 57% (active) | 37% | -2 | 99% (active) | inactive | inactive | inactive | inactive
CNCc1cccc2[nH]c(-c3ccc(Cc4cc(Cl)ccc4OCC(C)C)o3)nc12 | 23% | 20% | 0 | 97% (active) | inactive | inactive | inactive | inactive
Cc1cccc2[nH]c(-c3ccc(-c4cccc(NC(=O)Nc5ccsc5)c4)s3)nc12 | 29% | 30% | -3 | 100% (active) | inactive | inactive | inactive | inactive
NC(N)=NCCCN(Cc1ccccc1)c1ccccc1 | 97% (active) | -13% | -3 | 100% (active) | inactive | inactive | inactive | inactive
O=S(=O)(NCCN1CCCC1)c1cccc(-c2ccc(CNCc3ccc(F)cc3)cc2)c1 | 41% | 38% | 6 | 104% (active) | inactive | inactive | inactive | inactive
O=C(Nc1ccc(C(F)(F)F)cc1)NC1CCN(c2ccnc3cc(Cl)ccc23)CC1 | 74% (active) | 22% | -3 | 102% (active) | inactive | inactive | inactive | inactive
COc1cc(OC)cc(C(=O)N2CCOC(CCN3CCC(c4ccccc4)CC3)(c3ccc(Cl)c(Cl)c3)C2)c1 (stereo not given) | 61% (active) | 13% | 1 | 85% (active) | inactive | inactive | inactive | inactive
CC(C)NCc1ccc(OCc2cccc(COc3ccc(CNC(C)C)cc3I)c2)c(I)c1 | 92% (active) | 100% (active) | 6 | 101% (active) | inactive | inactive | inactive | inactive
CN1CCC(N2CCN(Cc3ccc(-c4ccc(-c5nc6ccc(F)cc6[nH]5)s4)cc3)CC2)CC1 | 100% (active) | 62% (active) | 3 | 100% (active) | inactive | inactive | inactive | inactive
CCN1CCN(CCCCNc2c3ccccc3nc3ccccc23)CC1 | -5% | 22% | 8 | 100% (active) | inactive | inactive | inactive | inactive
C[C@@H](Oc1cc(-n2cnc3ccc(NC(=O)NC(C)(C)C)cc32)sc1C(N)=O)c1ccccc1Cl | 97% (active) | 28% | 1 | 95% (active) | inactive | inactive | inactive | inactive
COc1ccc(CN2CCN(C(=O)c3cccs3)CC2)c(O)c1 | 2% | 7% | 2 | 97% (active) | inactive | inactive | inactive | inactive
Clc1ccc(Cl)c2[nH]c(CNCCCNc3nc4ccccc4[nH]3)cc12 | 39% | 88% (active) | -6 | 100% (active) | inactive | inactive | inactive | inactive
c1ccc(-c2nc(NCCCn3ccnc3)cc(-c3ccncc3)n2)cc1 | 100% (active) | 42% | -8 | 103% (active) | inactive | inactive | inactive | inactive
CN1CCN(CCCN(Cc2ccc(-c3cccc(CNC4CCCC4)c3)cc2)C(=O)/C=C/c2ccccc2)CC1 | 87% (active) | 36% | 4 | 100% (active) | inactive | inactive | inactive | inactive
Oc1cccc(Nc2ccnc3cc(-c4ccccn4)ccc23)c1 | 98% (active) | 24% | -3 | 96% (active) | inactive | inactive | inactive | inactive
O=C(/C=C/c1ccc(Cl)c(Cl)c1)NCCCCCN1CCC(CCNC(=O)C2(c3ccc(Cl)cc3)CC2)CC1 | 16% | 96% (active) | -3 | 91% (active) | inactive | inactive | inactive | inactive
NC(=O)c1cc(-c2ccccc2)cc2c(C3CCC(NCc4ccccc4)C3)c[nH]c12 (stereo not given) | 30% | 99% (active) | -7 | 95% (active) | inactive | inactive | inactive | inactive
